How the values were obtained:
Format in all cases: functional
[1] = tested on: Plasmodium falciparum; assay: GSK_TCMDC: Inhibition of Plasmodium falciparum 3D7 in whole red blood cells, using parasite LDH activity as an index of growth. Test compounds present at 2uM
[2] = tested on: Plasmodium falciparum; assay: GSK_TCMDC: Inhibition of Plasmodium falciparum Dd2 in whole red blood cells, using parasite LDH activity as an index of growth. Test compounds present at 2uM
[3] = tested on: HepG2; assay: GSK_TCMDC: Percent inhibition of human HepG2 cell line. Test compounds present at 10uM.

## CC(C)C(=O)NC(c1ccc(N(C)C)cc1)c1cc(Cl)c2cccnc2c1O (stereo not drawn)
[1]
  Inhibition: 87%
[2]
  Inhibition: 64%
[3]
  Inhibition: 61%

## CC(C)(C)OC(=O)N(Cc1cc(-n2nnnc2C(F)(F)F)ccc1O)[C@H]1CCCN(C(=O)OC(C)(C)C)[C@H]1c1ccccc1
[1]
  Inhibition: 98%
[2]
  Inhibition: 66%
[3]
  Inhibition: 14%

## O=C(Nc1cccc(C2=NCCN2)c1)Nc1cccc(C2=NCCN2)c1 [IMIDOCARB]
[1]
  Inhibition: 98%
[2]
  Inhibition: 99%
[3]
  Inhibition: 16%

## COCCCN=C(S)NN=C(C)c1ccccn1
[1]
  Inhibition: 100%
[2]
  Inhibition: 99%
[3]
  Inhibition: 55%

## CN1CCN(CCCNCc2ccccc2-c2cccc(CNCc3ccc4c(c3)OCO4)c2)CC1.O=C(O)C(F)(F)F
[1]
  Inhibition: 100%
[2]
  Inhibition: 7%
[3]
  Inhibition: 34%

## COc1cccc(CNC[C@@H](O)[C@H](Cc2ccccc2)NC(=O)c2cc(NC(C)C)cc(N3CCCCS3(=O)=O)c2)c1.O=CO
[1]
  Inhibition: 89%
[2]
  Inhibition: 97%
[3]
  Inhibition: 1%

## CC1CN(c2ccc(NC(=O)c3ccsc3)cc2C(=O)N2CCN(Cc3ccc(C(C)(C)C)cc3)CC2)CC(C)O1 (stereo not drawn)
[1]
  Inhibition: 90%
[2]
  Inhibition: 80%
[3]
  Inhibition: 12%

## Cc1cc(Cl)ccc1NC(=O)Nc1ccc2nccc(N3CCN(C)CC3)c2c1
[1]
  Inhibition: 100%
[2]
  Inhibition: 74%
[3]
  Inhibition: 0%

## CCN(CC)CCNc1nc(C=Cc2ccc(Cl)cc2)nc2cc3ccccc3cc12
[1]
  Inhibition: 100%
[2]
  Inhibition: 99%
[3]
  Inhibition: 83%

## O=C(O)C(F)(F)F.O=S(=O)(NC1CCN(c2ccnc3cc(Cl)ccc23)C1)c1ccc(C(F)(F)F)cc1 (stereo not drawn)
[1]
  Inhibition: 100%
[2]
  Inhibition: 98%
[3]
  Inhibition: 20%

## CN(C)CCCOc1cc(NC(=O)Nc2ccc(-c3ccncc3)c3ccccc23)ccc1I.Cl
[1]
  Inhibition: 100%
[2]
  Inhibition: 97%
[3]
  Inhibition: 46%

## O=C(Cn1c(CCc2cccc(F)c2F)nc(=O)c2ccccc21)N(Cc1ccc(-c2ccc(C(F)(F)F)cc2)cc1)C1CCN(C2CCSCC2)CC1.O=C(O)C(O)C(O)C(=O)O
[1]
  Inhibition: 99%
[2]
  Inhibition: 93%
[3]
  Inhibition: 97%

## CC(C)c1ccc(NC(=O)c2ccc(C(=O)NC3CCN(CC4CCCCC4)C3)cc2)cc1.O=C(O)C(F)(F)F (stereo not drawn)
[1]
  Inhibition: 93%
[2]
  Inhibition: 26%
[3]
  Inhibition: 35%

## CC(CN(C)C)C(=O)Nc1cccc(-c2ccc(-c3nc4cc(C(F)(F)F)ccc4[nH]3)cc2)c1 (stereo not drawn)
[1]
  Inhibition: 99%
[2]
  Inhibition: 97%
[3]
  Inhibition: 26%

## CN1CCC(C(=O)N(Cc2ccc(-c3ccc(CNCCc4ccccc4)cn3)cc2)Cc2cccc(F)c2)CC1.O=C(O)C(F)(F)F
[1]
  Inhibition: 90%
[2]
  Inhibition: 80%
[3]
  Inhibition: 30%

## COc1ccc2nccc([C@@H](O)CN3CCC(NC(=O)C(c4cc5ccccc5o4)N4CCN(c5ccccc5)CC4)CC3)c2c1 (stereo partly drawn)
[1]
  Inhibition: 99%
[2]
  Inhibition: 99%
[3]
  Inhibition: 19%

## CCOc1ccc2c(=NN=Cc3c4ccccc4cc4ccccc34)cc(C)[nH]c2c1
[1]
  Inhibition: 90%
[2]
  Inhibition: 94%
[3]
  Inhibition: 0%

## Cc1ccc2[nH]c(C)cc(=NN=Cc3ccccc3F)c2c1
[1]
  Inhibition: 97%
[2]
  Inhibition: 100%
[3]
  Inhibition: 36%

## CN1CCC=C(C(=O)NCC(C)(C)c2nc(-c3ccc(Cl)c(O)c3)c(-c3ccncc3)[nH]2)C1.Cl
[1]
  Inhibition: 96%
[2]
  Inhibition: 96%
[3]
  Inhibition: 39%

## Cl.Fc1ccccc1COc1ccc(Nc2ncnc3ccc(-c4nnc(C(F)(F)F)o4)cc23)cc1Cl
[1]
  Inhibition: 100%
[2]
  Inhibition: 46%
[3]
  Inhibition: 7%

## CCc1c[nH]c2c(N3CCCS3(=O)=O)cc(C(=O)N[C@@H](Cc3ccccc3)[C@H](O)CNC3CCCCC3)cc12.O=CO
[1]
  Inhibition: 99%
[2]
  Inhibition: 89%
[3]
  Inhibition: 6%

## CN1CCN(c2ccnc3cc4ccccc4cc23)CC1
[1]
  Inhibition: 93%
[2]
  Inhibition: 49%
[3]
  Inhibition: 11%

## O=C(NC1CCN(Cc2ccccc2)CC1)c1cc(-c2ccncc2)c(-c2ccc(Cl)c(O)c2)o1.O=C(O)C(F)(F)F
[1]
  Inhibition: 100%
[2]
  Inhibition: 86%
[3]
  Inhibition: 9%

## O=C(Nc1cc(C(F)(F)F)cc(C(F)(F)F)c1)Nc1cc(C(F)(F)F)cc(C(F)(F)F)c1
[1]
  Inhibition: 97%
[2]
  Inhibition: 100%
[3]
  Inhibition: 5%

## O=C(Nc1nc2cc(S(=O)(=O)NCc3ccc(Cl)c(Cl)c3)ccc2n1CCCn1ccnc1)c1ccc(Cl)cc1.O=C(O)C(F)(F)F
[1]
  Inhibition: 100%
[2]
  Inhibition: 44%
[3]
  Inhibition: 0%

## c1ccc(-c2nc(Nc3nc4ccccc4[nH]3)[nH]c2-c2ccccc2)cc1
[1]
  Inhibition: 96%
[2]
  Inhibition: 61%
[3]
  Inhibition: 14%
